Records with an inconclusive call do not appear. Activity calls are given as the source filed them. Calls come from the whole dose curve; as a rule, active = well fitted inhibition curve with a large enough effect; inconclusive = small, poorly fitted or top-dose-only effect; inactive = flat fitted curve, though single readings scatter.

We go through 23 compounds from PubChem BioAssay (NCATS).
% is set by controls: 0 for no effect and ±100 for the full control effect.

Sequence of Calcium and integrin-binding protein 1 (Homo sapiens) (Q99828 whole entry, looked up): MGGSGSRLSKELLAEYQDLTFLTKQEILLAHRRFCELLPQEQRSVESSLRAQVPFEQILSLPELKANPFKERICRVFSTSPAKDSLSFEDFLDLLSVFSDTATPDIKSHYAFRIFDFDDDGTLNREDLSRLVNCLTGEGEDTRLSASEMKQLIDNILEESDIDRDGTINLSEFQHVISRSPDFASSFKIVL

The target in the assay is Calcium and integrin-binding protein 1 (Homo sapiens) (UniProt Q99828). As to the kind of experiment: Primary qHTS for Identification of Calcium Integrin Binding Protein 1 (CIB1) Competitor (AID 1508620).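 Note: GST tagged CIB1 binding a fluorescein labelled alphaIIb integrin peptide tracer; top concentration of the series differs between compounds.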 The settings on record: CIB1-GST / FITC-alphaIIb peptide fluorescence polarization; series mostly up to 114 µM; activity change, negative = inhibition: at the top concentration. The essentials:
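Fluorescence polarization competition: CIB1-GST (1 uM final) preincubated with compound 15 min at room temperature, then FITC-labeled alphaIIb peptide (100 nM final) added for another 15 min. Polarization read at Ex 480/Em 540.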
As for `Cc1cc(C)c(S(=O)(=O)Nc2cccc3cccnc23)c(C)c1`, the “activity change, negative = inhibition” value is -5.15% (inactive).

On to `Clc1cccc(CSc2nc3ncc(Br)cc3[nH]2)c1`, for which the “activity change, negative = inhibition” value was 7.18% (inactive).

For `FC(F)(F)c1ccccc1-c1nc(NCc2ccc(-c3cccnc3)cc2)c2sccc2n1`, the “activity change, negative = inhibition” value was -2% (inactive).

For the compound `Cc1csc(CNc2ncnc3ccc(-c4ccc5c(c4)OCO5)cc23)n1`, the “activity change, negative = inhibition” value is -4.53% (inactive).

As to `Cc1ccc(NS(=O)(=O)c2ccc3c(c2)CCCC(=O)N3)cc1C`, the “activity change, negative = inhibition” value was 1.81% (inactive).

In the case of `Cc1cc(C)nc(NC(=S)N2CCN(c3ccccn3)CC2)c1`, the Potency result was “inactive”.

For `NC(=O)C1CCN(c2nc(-c3cccnc3)cs2)CC1`, the “activity change, negative = inhibition” value is -3.29% (inactive).

For the compound `COc1cc(O)c(C(CC(=O)N2CCCC(C)C2)c2ccc(OC)c(OC)c2)c(OC)c1` (stereo not drawn), the “activity change, negative = inhibition” value is 3% [at 228 µM] (inactive).

For the compound `O=S(=O)(Nc1cccc2ccccc12)c1ccc(NCc2ccc(Br)cc2O)cc1`, the “activity change, negative = inhibition” value was 2.24% (inactive).

As for `COc1ccccc1C(=O)NCCc1nc2ccccc2n1CCOc1ccc(C)cc1`, the “activity change, negative = inhibition” value was 2.01% (inactive).

For the compound `COc1cc(OC)cc(C2=Nn3c(nnc3-c3ccccc3OC)SC2)c1`, the “activity change, negative = inhibition” value is 4.58% (inactive).

`O=C1CCCC2=C1C(c1[nH]ncc1Cl)N=C(Nc1ccccc1)N2` (stereo not drawn): the “activity change, negative = inhibition” value is -6.72% (inactive).

With `C[C@@](Cc1ccccc1)(C(=O)O)N1C(=O)c2ccc(C(=O)O)cc2C1=O`, the “activity change, negative = inhibition” value is 12.3% (inactive).

In the case of `O=S1(=O)N=C(Oc2cccc(-c3ccccc3)c2)c2ccccc21`, the “activity change, negative = inhibition” value was 2.12% (inactive).

Turning to `Cc1cccc(NS(=O)(=O)c2ccc3c(c2)CCC(=O)N3)c1`, the “activity change, negative = inhibition” value is -1.52% (inactive).

With `COc1cccc(NC(=S)N2CCN(c3ccccc3C(F)(F)F)CC2)n1`, the “activity change, negative = inhibition” value is -3.06% (inactive).

On to `c1nc(NCC2CCCCO2)c2cc(-c3ccc4c(c3)OCO4)ccc2n1` (stereo not drawn), for which the “activity change, negative = inhibition” value was -4.09% (inactive).

As for `Cc1cccc(-n2cnc3cc(C(=O)NC4CCCCC4)ccc32)c1`, the “activity change, negative = inhibition” value is -5.83% (inactive).

On to `CC(=O)N1CCN(c2ccc(N)cc2)CC1`, for which the “activity change, negative = inhibition” value is -5.73% (inactive).

Turning to `CCOc1ccc(C(=O)Nc2ccc(-c3nn[nH]n3)cc2)cc1[N+](=O)[O-]`, the “activity change, negative = inhibition” value was -15.1% (inactive).

With `CCn1cnc2c(Nc3ccc(CCC(=O)N=C(N)N)cc3)nc(C#N)nc21`, the “activity change, negative = inhibition” value is -6.44% (inactive).

On to `O=[N+]([O-])c1ccccc1CSc1nc2ncc(Br)cc2[nH]1`, for which the “activity change, negative = inhibition” value is 1.76% (inactive).

Consider `C#CCOc1cc(C2=Nn3c(nnc3-c3cccc(OCC(C)=O)c3)SC2)ccc1OC`, for which the “activity change, negative = inhibition” value was -2.43% (inactive).
